Measurements reported in PubChem BioAssay AID1117291 (Broad Institute, 2014).
Results with a measured potency or affinity are listed apart. Records with an inconclusive call do not appear. Active and inactive are the calls of the source.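 How the source made its calls: active means compound whose fitted half-maximal potency lies at or below double its highest tested dose in every test; inconclusive means tests disagree, or a flat partial loss, or a poor fit; inactive means every test inactive.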

Assay: HepG2 cell cytotoxicity, dose response, cytotoxicity control, CellTiter-Glo luminescence, dry powder, set 20 (AID 1117291)
Details: HepG2 viability, CellTiter-Glo ATP luminescence, 72 h; series mostly up to 26 µM; activity change, negative = cytotoxicity: at the top concentration

Row | Structure (SMILES) | activity change, negative = cytotoxicity
1 | COc1ccc(C(=O)O)cc1S(=O)(=O)Nc1cc(C(F)(F)F)ccc1N1CCOCC1 | -30.4% (inactive)
2 | O=S(=O)(Nc1cc(C(F)(F)F)ccc1N1CCCCC1)c1ccc(Br)cc1 | -18% (inactive)
3 | O=S(=O)(Nc1cc(C(F)(F)F)ccc1N1CCCCC1)c1ccc(F)cc1 | -27.5% (inactive)
4 | COc1ccc(C(=O)Nc2cc(F)ccc2N2CCCCC2)cc1S(=O)(=O)O | -9.22% (inactive)
5 | O=[N+]([O-])c1ccc(S(=O)(=O)Nc2cc(C(F)(F)F)ccc2N2CCCCC2)c([N+](=O)[O-])c1 | -4.65% (inactive)
6 | Cn1cnc(S(=O)(=O)Nc2cc(C(F)(F)F)ccc2N2CCCCC2)c1 | 16.2% (inactive)
7 | CC(=O)N1CCN(C(=O)C2(NC(=O)Nc3ccc(F)cc3)CCCC2)CC1 | -14.2% (inactive)
8 | O=S(=O)(Nc1cc(C(F)(F)F)ccc1N1CCCCC1)c1ccc(C(F)(F)F)cc1 | -34.1% (inactive)
9 | CC(=O)N1CCN(C(=O)C2(NC(=O)Nc3ccccc3C(F)(F)F)CCCCC2)CC1 | -12.9% (inactive)
10 | O=S(=O)(Nc1cc(C(F)(F)F)ccc1N1CCCCC1)c1ccc(Cl)cc1 | -23.2% (inactive)
11 | COc1cccc(NC(=O)NC2(C(=O)N3CCN(C(C)=O)CC3)CCCCC2)c1 | 0.762% (inactive)
12 | CC(=O)N1CCN(C(=O)C2(NC(=O)Nc3cccc(F)c3)CCCCC2)CC1 | 1.14% (inactive)
13 | CC(=O)N1CCN(C(=O)C2(NC(=O)Nc3ccc(C(C)C)cc3)CCCCC2)CC1 | -21.6% (inactive)
14 | COc1ccc(C(=O)Nc2cc(C(F)(F)F)ccc2N2CCOCC2)cc1S(=O)(=O)O | -8.25% (inactive)
15 | O=S(=O)(Nc1cc(C(F)(F)F)ccc1N1CCCCC1)c1ccccc1 | -7% (inactive)
16 | O=[N+]([O-])c1cccc(S(=O)(=O)Nc2cc(C(F)(F)F)ccc2N2CCCCC2)c1 | -7.31% (inactive)
17 | CC(=O)N1CCN(C(=O)C2(NC(=O)Nc3ccc(C)cc3)CC2)CC1 | -23.3% (inactive)
18 | CC(=O)N1CCN(C(=O)C2(NC(=O)Nc3ccc(C(F)(F)F)cc3)CCCC2)CC1 | -26.9% (inactive)
19 | Cc1ccc(NC(=O)NC2(C(=O)N3CCOCC3)CCCCC2)cc1 | -22.2% (inactive)
20 | CC(=O)N1CCN(C(=O)C2(NC(=O)Nc3ccc(C(F)(F)F)cc3)CCCCC2)CC1 | 1.91% (inactive)
21 | Cc1ccccc1S(=O)(=O)Nc1cc(C(F)(F)F)ccc1N1CCCCC1 | -22.7% (inactive)
22 | COc1ccc(C(=O)Nc2cc(C(F)(F)F)ccc2N2CCCCC2)cc1S(=O)(=O)O | -13.2% (inactive)
